# PubChem BioAssay
# For some assays here: Entries with a potency or affinity are not part of this list. The list shows a part of the results. Inconclusive results are not listed. Activity calls are given as the source filed them. Unless noted, no rule for the calls is given here.
# Experiments:
# [1] = Ring1 de-repression measured by qPCR – cell-based, mouse ESC, RT-qPCR, cherry-pick, esBAF inhibitor project, confirmation (AID 743176;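 active = Ring1 gene expression raised more than 2-fold over untreated cells in both replicates at either tested dose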;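 also: Ring1 transcript normalised to actin housekeeping signal by TaqMan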); conditions: mouse ESC E14, Ring1 mRNA RT-qPCR fold change, stronger effect = higher value
# [2] = Fgf4 repression measured by qPCR – cell-based, mouse ESC, RT-qPCR, cherry-pick, esBAF inhibitor project, confirmation (AID 743177;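 active = Fgf4 expression under 0.8 fold of control in both repeat measurements at one or both tested doses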;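 also: Fgf4 transcript normalised to actin in duplex TaqMan qPCR; cells exposed to compound for 24 h before lysis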); conditions: mouse ESC E14, Fgf4 mRNA qPCR fold change, stronger effect = lower value
# [3] = Bmi1 mRNA increase in mouse ESCs – cell-based, RT-qPCR, mouse ESC, single point, cherry-pick, confirmation (AID 743180;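 active = Bmi1 expression fold change above 6 at either tested concentration, seen in replicate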;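 also: higher fold means more Bmi1 de-repression and stronger esBAF inhibition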); conditions: mouse ESC E14, Bmi1 mRNA qPCR fold, stronger effect = higher value
# [4] = viability loss in A549 cells – cell-based, plate reader, single point, cherry-pick, cytotoxicity control (AID 743188); conditions: at 25 µM
# [5] = viability loss in HepG2 cells – cell-based, plate reader, single point, cherry-pick, cytotoxicity control (AID 743189; in the data active = activity change below about -50%); conditions: at 25 µM, stronger effect = lower value
# [6] = viability loss in HEK293 cells – cell-based, plate reader, single point, cherry-pick, cytotoxicity control (AID 743190; in the data active = activity change below about -38%, passing the limit was not always enough); conditions: at 25 µM
# [7] = A549 cell cytotoxicity, dose response, cytotoxicity control, plate reader, cherry-pick, antagonist series (AID 743412); conditions: series mostly up to 26 µM;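 also: 0% = neutral control wells and -100% = positive control wells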
# [8] = toxicity toward HepG2 liver cells – cell-based, plate reader, cherry-pick, antagonist series, cytotoxicity control, dose response (AID 743416); conditions: series mostly up to 26 µM;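 also: 0% = neutral control wells and -100% = positive control wells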
SMILES,"fold change ([1]; Ring1 fold increase, at 7 µM)",fold change ([1]; at 33 µM),"Fgf4 expression fold change ([2]; Fgf4 expression, at 7 µM)",Fgf4 expression fold change ([2]; at 33 µM),"fold change ([3]; Bmi1 de-repression, at 7 µM)",fold change ([3]; at 33 µM),cell viability change % (negative = cytotoxic) [4],"activity change, negative = inhibition [5]","activity change, negative = inhibition [6]",outcome [7],outcome [8]
O=C(c1cc(-c2ccc(Cl)cc2)on1)N1CCN(c2ccccc2)CC1,1.25,1.06 (inactive),1.02,0.994 (inactive),1.17,1.27 (inactive),-16.6% (inactive),9.34% (inactive),-19.5% (inactive),–,–
Cc1ccc(C(=O)Nc2ccc3c(c2)OCO3)cc1S(=O)(=O)N1CCCCC1,1.42,1.4 (inactive),0.993,0.915 (inactive),1.85,1.9 (inactive),4.97% (inactive),-30.2% (inactive),-2.34% (inactive),–,–
COC(=O)/C(=C1\Oc2ccc(C(C)(C)C)cc2S1)C(F)(F)F,1.4,1.09 (inactive),1.06,0.881 (inactive),1.51,1.42 (inactive),-9.79% (inactive),-31.4% (inactive),0.258% (inactive),–,–
CN(C)c1ccc(CSc2ccccc2)cc1,1.14,1.08 (inactive),–,–,1.01,0.984 (inactive),5.13% (inactive),-22.2% (inactive),0.895% (inactive),–,–
Cc1ccc(-c2cnn3c(N4CCOCC4)cc(C)nc23)cc1,–,–,–,–,–,–,–,–,–,inactive,–
Clc1cccc(Cl)c1Cn1nnc(-c2cccs2)n1,1.24,0.998 (inactive),1.02,0.892 (inactive),1.24,1.5 (inactive),-14.2% (inactive),-32% (inactive),-18.7% (inactive),–,–
O=C(c1ccc(Cl)cc1)c1cnc(Nc2ccccc2)s1,1.37,1.43 (inactive),1.07,0.927 (inactive),1.41,1.36 (inactive),-9.73% (inactive),-14.8% (inactive),-18.7% (inactive),–,–
COc1ccc(-c2csc(NC(=O)c3ccc(OCC(=O)N4CCOCC4)c(OC)c3)n2)cc1,–,–,–,–,–,–,–,–,–,inactive,–
COc1ccc(C(=O)Nc2ccc3ccccc3c2)cc1,–,–,–,–,–,–,–,–,–,inactive,–
O=C(Nc1cccnc1Cl)c1cc(-c2ccccc2O)on1,1.22,1 (inactive),1.2,1.05 (inactive),1.07,1.14 (inactive),-9.75% (inactive),-4.96% (inactive),-13.7% (inactive),–,–
CCS(=O)(=O)n1nc(-c2ccc(OC)cc2)nc1SC,1.25,1.01 (inactive),0.938,1.05 (inactive),1.24,1.6 (inactive),-13.7% (inactive),-11.2% (inactive),-16.8% (inactive),–,–
COc1ccc(Nc2ncnc3sc(C)cc23)cc1,1.32,1.33 (inactive),1.18,1.26 (inactive),1.3,1.05 (inactive),-6.19% (inactive),-4.23% (inactive),-3.92% (inactive),–,–
COc1ccc(C(=O)CCc2ccccc2O)c(OC)c1,1.29,1.23 (inactive),0.836,0.979 (inactive),1.55,1.13 (inactive),-6.31% (inactive),-33.9% (inactive),14.9% (inactive),–,–
O=C(NCCc1ccccc1)c1ccc2c(c1)OCO2,–,–,–,–,–,–,–,–,–,inactive,inactive
CCn1c(C)cc(C(=O)CN2C(=O)c3ccccc3S2(=O)=O)c1C,–,–,–,–,–,–,–,–,–,inactive,inactive
